{"source": "PubChem BioAssay (NCI)", "note": "About 83,000 compounds went through this panel and 20% of them were active in at least one assay; those are over-represented in the sample as a whole.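 A percent growth of 40 corresponds to 60% growth inhibition; 0 means no net growth; -100 means all cells died. Active threshold: below 10.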 Calls of active or inactive are those of the source."}
{"test_system": "HS 578T breast", "assay": "NCI-60 one-dose screen, 48 h (100 = growth as untreated, 0 = no growth, -100 = all killed)", "settings": "10 µM"}
{"smiles": "COc1ccc(-c2cc(C(=O)N=Nc3c(O)[nH]c4ccc(Br)cc34)c3ccccc3n2)cc1", "growth": "61.6% (inactive)"}
{"smiles": "CC(=O)c1ccc(Nc2nc(SCCC(C)C)nc(-c3ccc(F)cc3)c2C#N)cc1", "growth": "32% (inactive)"}
{"smiles": "Clc1cccc(N/N=C/c2c[nH]c3ccccc23)n1", "growth": "28.5% (inactive)"}
{"smiles": "O=[N+]([O-])c1ccc(-c2nc(-c3ccccc3)c(-c3ccccc3)n2-c2ccc(S(=O)(=O)Nc3ncccn3)cc2)cc1", "growth": "37.3% (inactive)"}
{"smiles": "O=C(CSc1nnc(-c2ccc3nc(-c4ccc(Cl)cc4)[nH]c3c2)o1)Nc1ccc(Cl)cc1", "growth": "-32.5% (active)"}
{"smiles": "CCOC(=O)c1c(CSc2ccccc2)n(C)c2cc(CN(C)C)c(O)c(CN(C)C)c12", "growth": "44.3% (inactive)"}
{"smiles": "N#Cc1c(NC(=O)c2cccc(C(F)(F)F)c2)sc2c1CCC(O)=C2", "growth": "44.1% (inactive)"}
{"smiles": "Cc1ccc(-c2nc(Nc3ccc(S(N)(=O)=O)cc3)c3ccccc3n2)cc1", "growth": "90.1% (inactive)"}
{"smiles": "Cc1ccc2nc(COc3ccc(C(=O)NNC(=S)NC(=O)c4ccccc4)cc3)[nH]c2c1", "growth": "60.5% (inactive)"}
{"smiles": "O=C(CNc1nc(-c2ccccc2)cs1)Nc1cccc([N+](=O)[O-])c1", "growth": "-19.2% (active)"}
{"smiles": "CC(=O)Nc1ccc(-c2cn(-c3cccc(C(=O)Nc4cccc(OC(F)(F)F)c4)c3)nn2)cn1", "growth": "53.7% (inactive)"}
{"smiles": "OCCCNc1oc(-c2ccccc2)nc1[P+](c1ccccc1)(c1ccccc1)c1ccccc1", "growth": "-13.3% (active)"}
{"smiles": "CC(C)Sc1nc(NC2CC2)c(C#N)c(-c2ccccc2)n1", "growth": "71.7% (inactive)"}
